Targets include RBM8A (Homo sapiens, UniProt Q9Y5S9); hnRNP E2(3) (Homo sapiens, UniProt Q15366); RBMY1F (Homo sapiens, UniProt Q15415); SAFB2 (Homo sapiens, UniProt Q14151); ROD1(1-2) (Homo sapiens, UniProt O95758).
Test in all cases: protein domain microarray probed with biotinylated miRNA; Domain array: 20 mM Tris-HCl pH 7.4, 200 mM KCl, 0.2 mM EDTA, 0.05% NP40, 2 ug/ul heparin, overnight 4 C. ORF array: PBS pH 7.0 with RNase inhibitor, 100 ng RNA; high values mean tight binding
Common to all, as to settings: ssRNA

The target in the next test is T1, PGC-1 alpha (Homo sapiens, UniProt Q9UBK2).
T1 sequence: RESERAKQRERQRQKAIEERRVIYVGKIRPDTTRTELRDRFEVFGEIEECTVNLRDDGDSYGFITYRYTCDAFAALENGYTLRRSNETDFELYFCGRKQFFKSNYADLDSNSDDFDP

Another test concerns the target T2, NOVA1(3) (Homo sapiens, UniProt P51513).
T2 sequence: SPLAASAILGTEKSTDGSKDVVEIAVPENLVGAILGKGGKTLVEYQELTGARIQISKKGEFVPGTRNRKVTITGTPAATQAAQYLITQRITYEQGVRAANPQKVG

For a further test, the target named is T3, SFRS2 (Homo sapiens, UniProt Q01130).
T3 sequence: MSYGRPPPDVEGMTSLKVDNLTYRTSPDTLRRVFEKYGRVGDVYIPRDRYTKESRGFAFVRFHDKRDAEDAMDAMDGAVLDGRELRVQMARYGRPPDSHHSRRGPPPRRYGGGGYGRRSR

Another test addresses T4, STRBP(2) (Homo sapiens, UniProt Q96SI9).
T4 sequence: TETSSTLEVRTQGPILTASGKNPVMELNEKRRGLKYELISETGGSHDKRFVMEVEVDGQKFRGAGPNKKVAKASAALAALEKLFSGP

A further test addresses T5, KHDRBS3 (Homo sapiens, UniProt O75525).
T5 sequence: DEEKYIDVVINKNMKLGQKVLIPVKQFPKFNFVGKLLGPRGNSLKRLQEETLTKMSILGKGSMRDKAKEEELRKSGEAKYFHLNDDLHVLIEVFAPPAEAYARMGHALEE

The target in another test is T6, PGC-1 beta (Homo sapiens, UniProt Q86YN6).
T6 sequence: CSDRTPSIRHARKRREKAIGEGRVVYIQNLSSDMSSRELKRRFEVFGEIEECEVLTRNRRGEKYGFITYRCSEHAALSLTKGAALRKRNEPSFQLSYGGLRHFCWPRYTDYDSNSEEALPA

A further test addresses T7, RBM12(1-2) (Homo sapiens, UniProt Q9NTZ6).
T7 sequence: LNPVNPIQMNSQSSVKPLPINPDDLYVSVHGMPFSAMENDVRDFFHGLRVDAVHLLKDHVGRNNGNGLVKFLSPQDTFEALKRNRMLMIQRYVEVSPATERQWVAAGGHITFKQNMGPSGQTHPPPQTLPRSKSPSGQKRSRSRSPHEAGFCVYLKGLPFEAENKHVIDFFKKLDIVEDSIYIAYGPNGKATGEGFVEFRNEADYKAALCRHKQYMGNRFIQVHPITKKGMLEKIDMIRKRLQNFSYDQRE

Another test has as its target T8, RBM19(5-6) (Homo sapiens, UniProt Q9Y4C8).
T8 sequence: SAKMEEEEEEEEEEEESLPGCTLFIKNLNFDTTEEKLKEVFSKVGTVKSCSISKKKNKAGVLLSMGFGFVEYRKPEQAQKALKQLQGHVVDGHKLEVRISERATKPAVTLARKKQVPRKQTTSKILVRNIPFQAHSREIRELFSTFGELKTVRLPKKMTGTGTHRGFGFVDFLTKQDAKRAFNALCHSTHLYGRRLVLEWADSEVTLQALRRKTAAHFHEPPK

For the next test, the target named is T9, SSB (Homo sapiens, UniProt P05455).
T9 sequence: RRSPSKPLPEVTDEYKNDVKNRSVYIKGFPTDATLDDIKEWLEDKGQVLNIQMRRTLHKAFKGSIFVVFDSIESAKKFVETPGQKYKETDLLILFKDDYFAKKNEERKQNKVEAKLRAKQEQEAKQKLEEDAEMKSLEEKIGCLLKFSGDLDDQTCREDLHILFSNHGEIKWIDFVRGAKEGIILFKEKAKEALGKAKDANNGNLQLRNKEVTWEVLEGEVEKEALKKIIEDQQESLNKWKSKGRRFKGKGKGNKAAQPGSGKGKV

In a further test the target is T10, RBM28(3-4) (Homo sapiens, UniProt Q9NW13).
T10 sequence: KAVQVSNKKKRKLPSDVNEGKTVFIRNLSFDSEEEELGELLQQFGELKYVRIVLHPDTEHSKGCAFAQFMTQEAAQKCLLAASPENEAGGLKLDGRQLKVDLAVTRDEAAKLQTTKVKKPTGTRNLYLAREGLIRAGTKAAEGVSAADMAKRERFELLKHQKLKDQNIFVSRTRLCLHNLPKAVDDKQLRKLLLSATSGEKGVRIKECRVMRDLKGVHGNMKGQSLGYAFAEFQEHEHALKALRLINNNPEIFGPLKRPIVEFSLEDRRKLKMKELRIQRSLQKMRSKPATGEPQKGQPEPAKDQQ

Another test addresses T11, RBM42 (Homo sapiens, UniProt Q9BTD8).
T11 sequence: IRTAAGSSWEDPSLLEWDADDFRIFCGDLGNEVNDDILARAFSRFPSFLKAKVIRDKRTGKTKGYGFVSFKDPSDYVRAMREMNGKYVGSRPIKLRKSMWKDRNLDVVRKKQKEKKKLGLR

A further test deals with T12, RBM48 (Homo sapiens, UniProt Q5RL73).
T12 sequence: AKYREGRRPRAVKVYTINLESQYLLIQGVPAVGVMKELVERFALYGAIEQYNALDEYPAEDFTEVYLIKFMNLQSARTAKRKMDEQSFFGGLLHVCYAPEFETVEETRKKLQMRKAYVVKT

The next test has as its target T13, Kanadaptin (Homo sapiens, UniProt Q9BWU0).
T13 sequence: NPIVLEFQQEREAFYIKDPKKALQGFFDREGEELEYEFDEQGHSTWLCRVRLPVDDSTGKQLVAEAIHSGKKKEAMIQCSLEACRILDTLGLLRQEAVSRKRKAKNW

For the next test, the target named is T14, RBM9 (Homo sapiens, UniProt O43251).
T14 sequence: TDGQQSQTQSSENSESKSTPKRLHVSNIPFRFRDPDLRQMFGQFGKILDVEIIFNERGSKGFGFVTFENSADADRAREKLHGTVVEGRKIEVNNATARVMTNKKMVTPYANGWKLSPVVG

The target of the next test is T15, NOVA1(1-2) (Homo sapiens, UniProt P51513).
T15 chain: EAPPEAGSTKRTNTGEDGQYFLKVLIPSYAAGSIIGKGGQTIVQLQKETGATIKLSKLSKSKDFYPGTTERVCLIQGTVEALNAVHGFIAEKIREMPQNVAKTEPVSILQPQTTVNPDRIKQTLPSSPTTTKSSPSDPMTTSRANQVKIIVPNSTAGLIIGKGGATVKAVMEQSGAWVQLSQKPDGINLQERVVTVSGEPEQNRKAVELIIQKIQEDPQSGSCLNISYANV

SAFB2, sequence (Q14151 380-500): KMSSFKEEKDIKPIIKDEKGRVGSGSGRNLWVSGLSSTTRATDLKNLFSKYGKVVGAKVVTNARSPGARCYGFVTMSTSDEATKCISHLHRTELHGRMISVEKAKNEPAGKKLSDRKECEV
hnRNP E2(3), sequence (Q15366 269-365): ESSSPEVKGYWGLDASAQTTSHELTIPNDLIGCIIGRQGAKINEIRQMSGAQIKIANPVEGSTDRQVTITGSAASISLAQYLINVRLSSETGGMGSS
ROD1(1-2), sequence (O95758 40-280): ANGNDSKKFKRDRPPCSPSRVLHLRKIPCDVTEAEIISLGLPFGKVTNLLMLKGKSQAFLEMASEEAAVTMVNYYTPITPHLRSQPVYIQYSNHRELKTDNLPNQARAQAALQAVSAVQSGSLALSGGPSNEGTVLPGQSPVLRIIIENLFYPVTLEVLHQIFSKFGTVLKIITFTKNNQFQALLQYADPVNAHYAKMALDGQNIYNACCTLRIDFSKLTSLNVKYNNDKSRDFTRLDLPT
RBMY1F, sequence (Q15415 1-110): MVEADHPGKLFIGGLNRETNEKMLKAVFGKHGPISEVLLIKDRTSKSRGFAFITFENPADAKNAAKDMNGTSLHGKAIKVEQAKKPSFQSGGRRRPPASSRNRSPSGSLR

Take UGAGGUAGUAGGUUGUAUGGUU: the binding signal with RBM8A came out at 462 ± 23.2 fluorescence intensity; with PGC-1 alpha, 61.6 ± 8.6 fluorescence intensity; with NOVA1(3), 111 ± 7.91 fluorescence intensity; with SFRS2 it was 1110 ± 31.5 fluorescence intensity; in the test with STRBP(2), 56.6 ± 5.37 fluorescence intensity; with KHDRBS3, 22.9 ± 1.58 fluorescence intensity. Further, the binding signal stood at 260 ± 19.3 fluorescence intensity with PGC-1 beta; 20.2 ± 0.297 fluorescence intensity with hnRNP E2(3); 1230 ± 64.3 fluorescence intensity with RBM12(1-2); 1430 ± 254 fluorescence intensity with RBMY1F; 231.1 ± 1.89 fluorescence intensity with RBM19(5-6); 770 ± 38.1 fluorescence intensity with SSB. In addition, the binding signal with SAFB2 came to 488.9 ± 0.622 fluorescence intensity; with RBM28(3-4), 77 ± 4.09 fluorescence intensity; with RBM42, 362 ± 5.61 fluorescence intensity; with RBM48 it was 94.7 ± 35.8 fluorescence intensity; with Kanadaptin, 47.3 ± 6.22 fluorescence intensity; in the test with ROD1(1-2), 367 ± 26.4 fluorescence intensity. Moreover, the binding signal with RBM9 amounted to 1940 ± 112 fluorescence intensity; with NOVA1(1-2), 90.1 ± 7.43 fluorescence intensity.

On to AGAGGUAGUAGGUUGCAUAGUU, for which the binding signal amounted to 530 ± 30.3 fluorescence intensity with RBM8A; 50.4 ± 6.92 fluorescence intensity in the test with PGC-1 alpha; 1990 ± 38.5 fluorescence intensity with NOVA1(3); 1507 ± 5.18 fluorescence intensity with SFRS2; 38.5 ± 2.51 fluorescence intensity with STRBP(2); 26.3 ± 5.34 fluorescence intensity in the test with KHDRBS3. In addition, the binding signal with PGC-1 beta amounted to 196 ± 13.5 fluorescence intensity; with hnRNP E2(3), 21.7 ± 1.28 fluorescence intensity; with RBM12(1-2) it was 1270 ± 68.8 fluorescence intensity; in the test with RBMY1F, 2241 ± 17.4 fluorescence intensity; in the test with RBM19(5-6), 122 ± 10.5 fluorescence intensity; in the test with SSB, 587.4 ± 5.08 fluorescence intensity. Moreover, the binding signal with SAFB2 worked out at 328.4 ± 1.94 fluorescence intensity; with RBM28(3-4), 54.1 ± 1.09 fluorescence intensity; in the test with RBM42, 231 ± 13.5 fluorescence intensity; with RBM48 it was 90.1 ± 12.4 fluorescence intensity; in the test with Kanadaptin, 33.9 ± 1.02 fluorescence intensity; with ROD1(1-2), 339 ± 66.7 fluorescence intensity. Moreover, the binding signal with RBM9 amounted to 2720 ± 95.4 fluorescence intensity; with NOVA1(1-2), 318 ± 18.7 fluorescence intensity.

Turning to UAGCUUAUCAGACUGAUGUUGA, the binding signal came out at 126.9 ± 0.87 fluorescence intensity in the test with NOVA1(3); 480 ± 21.9 fluorescence intensity with SFRS2; 20.9 ± 1.85 fluorescence intensity with hnRNP E2(3); 271 ± 62.1 fluorescence intensity with RBM12(1-2); 865 ± 36.1 fluorescence intensity with RBMY1F; 23.1 ± 1.03 fluorescence intensity with RBM19(5-6). Further, the binding signal with SSB was found to be 22.6 ± 3.15 fluorescence intensity; with SAFB2, 54.58 ± 0.247 fluorescence intensity; with RBM42, 21 ± 0.962 fluorescence intensity; with RBM9, 916 ± 20.1 fluorescence intensity.

For the sequence UGAGGUAGUAGGUUGUAUAGUU, the binding signal with RBM8A worked out at 23.6 ± 8.27 fluorescence intensity; with NOVA1(3), 39 ± 1.15 fluorescence intensity; in the test with SFRS2, 464 ± 35 fluorescence intensity; with KHDRBS3, 21.1 ± 1.79 fluorescence intensity; with PGC-1 beta, 45.6 ± 6.99 fluorescence intensity; with hnRNP E2(3) it was 23.4 ± 0.594 fluorescence intensity. Moreover, the binding signal with RBM12(1-2) was 321 ± 62.5 fluorescence intensity; with RBMY1F, 1000 ± 19 fluorescence intensity; in the test with RBM19(5-6), 39.6 ± 0.516 fluorescence intensity; with SSB it was 76.1 ± 6.81 fluorescence intensity; in the test with SAFB2 it was 130 ± 21.8 fluorescence intensity; with RBM42 it was 57.7 ± 4.36 fluorescence intensity. Further, the binding signal with ROD1(1-2) was 49.2 ± 4.26 fluorescence intensity; with RBM9, 693 ± 16.3 fluorescence intensity; with NOVA1(1-2), 27.6 ± 0.799 fluorescence intensity.

Take UGAGGUAGUAGGUUGUGUGGUU: the binding signal is 492 ± 15.8 fluorescence intensity in the test with RBM8A; 72.3 ± 6.39 fluorescence intensity in the test with PGC-1 alpha; 202.3 ± 0.523 fluorescence intensity with NOVA1(3); 1219 ± 7.53 fluorescence intensity in the test with SFRS2; 83.8 ± 5.54 fluorescence intensity in the test with STRBP(2); 28.2 ± 0.368 fluorescence intensity in the test with KHDRBS3. Moreover, the binding signal in the test with PGC-1 beta amounted to 385 ± 12.8 fluorescence intensity; in the test with hnRNP E2(3), 20.3 ± 0.735 fluorescence intensity; in the test with RBM12(1-2) it was 1210 ± 36.7 fluorescence intensity; with RBMY1F it was 1478 ± 10.7 fluorescence intensity; with RBM19(5-6) it was 318.4 ± 2.5 fluorescence intensity; in the test with SSB it was 686 ± 34.9 fluorescence intensity. Also, the binding signal with SAFB2 turned out to be 826.5 ± 2.57 fluorescence intensity; with RBM28(3-4), 135 ± 19.4 fluorescence intensity; with RBM42 it was 613 ± 9.75 fluorescence intensity; in the test with RBM48, 128 ± 27.9 fluorescence intensity; with Kanadaptin, 62.8 ± 3.11 fluorescence intensity; in the test with ROD1(1-2), 562 ± 23.1 fluorescence intensity. In addition, the binding signal in the test with RBM9 amounted to 1610 ± 18 fluorescence intensity; with NOVA1(1-2) it was 134 ± 4.86 fluorescence intensity.

CAGUGCAAUGAUGAAAGGGCAU: the binding signal in the test with RBM8A is 194 ± 11.7 fluorescence intensity; in the test with PGC-1 alpha it was 52.5 ± 18.4 fluorescence intensity; with NOVA1(3), 735.5 ± 6.54 fluorescence intensity; with SFRS2, 1100 ± 38.7 fluorescence intensity; with KHDRBS3 it was 23.5 ± 3.87 fluorescence intensity; in the test with PGC-1 beta, 78.9 ± 4.49 fluorescence intensity. The binding signal with hnRNP E2(3) amounted to 21.9 ± 0.262 fluorescence intensity; with RBM12(1-2) it was 873 ± 45.6 fluorescence intensity; with RBMY1F, 1404 ± 5.42 fluorescence intensity; in the test with RBM19(5-6), 110 ± 1.73 fluorescence intensity; with SSB, 324 ± 18.3 fluorescence intensity; in the test with SAFB2, 298 ± 17.8 fluorescence intensity. The binding signal with RBM28(3-4) worked out at 25.9 ± 2.84 fluorescence intensity; with RBM42 it was 187 ± 2.13 fluorescence intensity; in the test with RBM48, 51.01 ± 0.233 fluorescence intensity; with ROD1(1-2), 116 ± 66.5 fluorescence intensity; with RBM9, 1850 ± 25.3 fluorescence intensity; in the test with NOVA1(1-2) it was 260.9 ± 1.94 fluorescence intensity.

The values are drawn from paper PMC11574364.
